Test results taken from the supplement of paper PMC10849652.
Of roughly 7,900 targets only a part is listed; those with a hit were picked by preference. About 0.6% of all pairs of compound and target were hits.

Key:
Assay in all cases: log2 fold change, soluble protein after heating vs DMSO (PISA); higher = thermal stabilisation; K562 cells, 10 uM, 30 min; active = over 0.2 and 3.5 SD of the protein, either way, in both replicates (recomputed)
[1] = compound: CC[C@@H]1C(=O)N(C)c2cnc(Nc3ccc(C(=O)NC4CCN(C)CC4)cc3OC)nc2N1C1CCCC1
Method in brief: (§1)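 Soluble protein was quantified by TMTpro 16plex LC-MS/MS after channel sums were equalised. It was obtained as the supernatant after 21,000xg for 90 min from pooled aliquots of K562 cells (2×10^6 cells/mL, 10 μM compound, 30 min) heated for 3 min across 48°C-58°C and extracted in PBS with 0.5% NP-40 at 4°C. Thermal stability values are relative to control samples and come from duplicates. They are given as log2 fold changes.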

volasertib = compound: CC[C@@H]1C(=O)N(C)c2cnc(Nc3ccc(C(=O)N[C@H]4CC[C@H](N5CCN(CC6CC6)CC5)CC4)cc3OC)nc2N1C(C)C [volasertib]
Method in brief: as §1

[2] = compound: CC[C@H](C)N1C=C(C2=C(C=C(C=C21)C3=CN=C(C=C3)N4CCNCC4)C(=O)NCC5=C(C=C(NC5=O)C)C)C
Method in brief: as §1

epoxomicin = compound: CC[C@H](C)[C@@H](C(=O)N[C@@H]([C@@H](C)O)C(=O)N[C@@H](CC(C)C)C(=O)[C@]1(CO1)C)NC(=O)[C@H]([C@@H](C)CC)N(C)C(=O)C [epoxomicin]
Method in brief: as §1

[3] = compound: CCn1c(C(=O)N(C2CC2)C2CC2)cc2c3c(ncn3C)c(Nc3cc(C)n(C)n3)nc21
Method in brief: as §1

[4] = compound: CCn1cc(-c2ccnc3[nH]c(-c4cccc(CN(C)C)c4)cc23)c(-c2ccc(NC(=O)N(C)C)cc2)n1
Method in brief: as §1

[5] = compound: CN(C)CC(=O)Nc1ccc2[nH]c(=O)c3ccccc3c2c1
Method in brief: as §1

rosiglitazone = compound: CN(CCOC1=CC=C(C=C1)C[C@H]2C(=O)NC(=O)S2)C3=CC=CC=N3 (racemic) [rosiglitazone]
Method in brief: as §1

[6] = compound: CN1C2=C(C3=C1C(=O)N(N=C3)CC4=CC(=CC=C4)N)SC(=C2)S(=O)C
Method in brief: as §1

[7] = compound: CN1CCC(CNc2ccc3ncc(-c4cccc(OC(F)(F)F)c4)n3n2)CC1
Method in brief: as §1

saracatinib = compound: CN1CCN(CCOc2cc(OC3CCOCC3)c3c(Nc4c(Cl)ccc5c4OCO5)ncnc3c2)CC1 [saracatinib]
Method in brief: as §1

sotrastaurin = compound: CN1CCN(c2nc(C3=C(c4c[nH]c5ccccc45)C(=O)NC3=O)c3ccccc3n2)CC1 [sotrastaurin]
Method in brief: as §1

alvocidib = compound: CN1CC[C@H](c2c(O)cc(O)c3c(=O)cc(-c4ccccc4Cl)oc23)[C@H](O)C1 [alvocidib]
Method in brief: as §1

Tubastatin A = compound: CN1CCc2c(c3ccccc3n2Cc2ccc(C(=O)NO)cc2)C1 [Tubastatin A]
Method in brief: as §1

[8] = compound: CNC(=O)C1=CC=CC=C1NC2=NC(=NC=C2Cl)NC3=C(C=C(C=C3)N4CCOCC4)OC
Method in brief: as §1

defactinib = compound: CNC(=O)c1ccc(Nc2ncc(C(F)(F)F)c(NCc3nccnc3N(C)S(C)(=O)=O)n2)cc1 [defactinib]
Method in brief: as §1

rucaparib = compound: CNCc1ccc(-c2[nH]c3cc(F)cc4c3c2CCNC4=O)cc1 [rucaparib]
Method in brief: as §1

[9] = compound: CNc1nc(-c2ccc3c(N)n[nH]c3c2)cc(N2C[C@@H](C(=O)NC3CCCCC3)CC[C@H]2C)n1
Method in brief: as §1

encorafenib = compound: COC(=O)N[C@@H](C)CNc1nccc(-c2cn(C(C)C)nc2-c2cc(Cl)cc(NS(C)(=O)=O)c2F)n1 [encorafenib]
Method in brief: as §1

[10] = compound: COC(=O)[C@H](CCSC)NC(=O)C1=C(C=C(C=C1)NC[C@H](CS)N)C2=CC=CC=C2
Method in brief: as §1

Measured: log2 fold change

ADD2 (UniProt P35612)
inactive: [1] 0.037 | volasertib 0.031 | [2] -0.044 | epoxomicin 0.006 | [3] 0.025 | [4] -0.043 | [5] -0.038 | rosiglitazone 0.003 | [6] -0.02 | [7] 0.008 | saracatinib 0.049 | sotrastaurin -0.004 | alvocidib -0.031 | Tubastatin A -0.025 | [8] -0.033 | defactinib -0.051 | rucaparib -0.012 | [9] 0.001 | encorafenib -0.025 | [10] -0.003

ARPP19 (UniProt P56211)
UniProt P56211, sequence (P56211 whole entry, looked up): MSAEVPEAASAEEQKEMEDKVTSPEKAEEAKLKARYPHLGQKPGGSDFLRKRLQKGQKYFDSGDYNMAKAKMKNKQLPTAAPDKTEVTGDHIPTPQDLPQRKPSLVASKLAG
inactive: [1] 0.013 | volasertib 0.016 | [2] -0.01 | epoxomicin 0.041 | [3] 0.029 | [4] -0.052 | [5] 0.032 | rosiglitazone 0.001 | [6] 0.069 | [7] -0.041 | saracatinib -0.002 | sotrastaurin 0.01 | alvocidib 0.032 | Tubastatin A -0.047 | [8] -0.015 | defactinib -0.089 | rucaparib -0.05 | [9] -0.056 | encorafenib -0.016 | [10] 0.002

ATP1A1 (UniProt P05023)
inactive: [1] 0.058 | volasertib 0.059 | [2] -0.029 | epoxomicin -0.025 | [3] 0.021 | [4] -0.026 | [5] -0.009 | rosiglitazone -0.004 | [6] -0.053 | saracatinib 0.046 | sotrastaurin 0.039 | alvocidib -0.034 | Tubastatin A -0.026 | [8] -0.026 | defactinib -0.024 | rucaparib -0.009 | [9] 0.011 | encorafenib -0.001 | [10] 0.014
active: [7] 0.26

ALG3 (UniProt Q92685)
UniProt Q92685, sequence (Q92685 whole entry, looked up): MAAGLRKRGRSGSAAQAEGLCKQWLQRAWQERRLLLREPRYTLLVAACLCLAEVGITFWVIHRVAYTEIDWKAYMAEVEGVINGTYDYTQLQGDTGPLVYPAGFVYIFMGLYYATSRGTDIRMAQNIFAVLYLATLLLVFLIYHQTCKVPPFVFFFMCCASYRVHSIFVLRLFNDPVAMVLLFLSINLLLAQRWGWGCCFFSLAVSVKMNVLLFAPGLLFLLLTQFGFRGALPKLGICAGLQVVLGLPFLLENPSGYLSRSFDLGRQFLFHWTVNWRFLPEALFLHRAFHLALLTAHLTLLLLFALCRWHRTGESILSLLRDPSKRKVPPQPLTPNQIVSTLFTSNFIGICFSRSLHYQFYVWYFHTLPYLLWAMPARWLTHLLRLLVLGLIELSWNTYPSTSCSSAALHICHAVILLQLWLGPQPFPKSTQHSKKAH
inactive: [1] 0.005 | volasertib -0.164 | [2] 0.02 | epoxomicin 0.039 | [3] -0.022 | [4] -0.037 | [5] -0.002 | rosiglitazone 0.049 | [6] -0.028 | [7] 0.033 | saracatinib 0.145 | sotrastaurin -0.047 | alvocidib 0.055 | Tubastatin A -0.056 | [8] 0.116 | defactinib 0.009 | rucaparib 0.1 | [9] 0.056 | encorafenib 0.076 | [10] 0.013

ARFGEF1 (UniProt Q9Y6D6)
UniProt Q9Y6D6, sequence (Q9Y6D6 whole entry, looked up): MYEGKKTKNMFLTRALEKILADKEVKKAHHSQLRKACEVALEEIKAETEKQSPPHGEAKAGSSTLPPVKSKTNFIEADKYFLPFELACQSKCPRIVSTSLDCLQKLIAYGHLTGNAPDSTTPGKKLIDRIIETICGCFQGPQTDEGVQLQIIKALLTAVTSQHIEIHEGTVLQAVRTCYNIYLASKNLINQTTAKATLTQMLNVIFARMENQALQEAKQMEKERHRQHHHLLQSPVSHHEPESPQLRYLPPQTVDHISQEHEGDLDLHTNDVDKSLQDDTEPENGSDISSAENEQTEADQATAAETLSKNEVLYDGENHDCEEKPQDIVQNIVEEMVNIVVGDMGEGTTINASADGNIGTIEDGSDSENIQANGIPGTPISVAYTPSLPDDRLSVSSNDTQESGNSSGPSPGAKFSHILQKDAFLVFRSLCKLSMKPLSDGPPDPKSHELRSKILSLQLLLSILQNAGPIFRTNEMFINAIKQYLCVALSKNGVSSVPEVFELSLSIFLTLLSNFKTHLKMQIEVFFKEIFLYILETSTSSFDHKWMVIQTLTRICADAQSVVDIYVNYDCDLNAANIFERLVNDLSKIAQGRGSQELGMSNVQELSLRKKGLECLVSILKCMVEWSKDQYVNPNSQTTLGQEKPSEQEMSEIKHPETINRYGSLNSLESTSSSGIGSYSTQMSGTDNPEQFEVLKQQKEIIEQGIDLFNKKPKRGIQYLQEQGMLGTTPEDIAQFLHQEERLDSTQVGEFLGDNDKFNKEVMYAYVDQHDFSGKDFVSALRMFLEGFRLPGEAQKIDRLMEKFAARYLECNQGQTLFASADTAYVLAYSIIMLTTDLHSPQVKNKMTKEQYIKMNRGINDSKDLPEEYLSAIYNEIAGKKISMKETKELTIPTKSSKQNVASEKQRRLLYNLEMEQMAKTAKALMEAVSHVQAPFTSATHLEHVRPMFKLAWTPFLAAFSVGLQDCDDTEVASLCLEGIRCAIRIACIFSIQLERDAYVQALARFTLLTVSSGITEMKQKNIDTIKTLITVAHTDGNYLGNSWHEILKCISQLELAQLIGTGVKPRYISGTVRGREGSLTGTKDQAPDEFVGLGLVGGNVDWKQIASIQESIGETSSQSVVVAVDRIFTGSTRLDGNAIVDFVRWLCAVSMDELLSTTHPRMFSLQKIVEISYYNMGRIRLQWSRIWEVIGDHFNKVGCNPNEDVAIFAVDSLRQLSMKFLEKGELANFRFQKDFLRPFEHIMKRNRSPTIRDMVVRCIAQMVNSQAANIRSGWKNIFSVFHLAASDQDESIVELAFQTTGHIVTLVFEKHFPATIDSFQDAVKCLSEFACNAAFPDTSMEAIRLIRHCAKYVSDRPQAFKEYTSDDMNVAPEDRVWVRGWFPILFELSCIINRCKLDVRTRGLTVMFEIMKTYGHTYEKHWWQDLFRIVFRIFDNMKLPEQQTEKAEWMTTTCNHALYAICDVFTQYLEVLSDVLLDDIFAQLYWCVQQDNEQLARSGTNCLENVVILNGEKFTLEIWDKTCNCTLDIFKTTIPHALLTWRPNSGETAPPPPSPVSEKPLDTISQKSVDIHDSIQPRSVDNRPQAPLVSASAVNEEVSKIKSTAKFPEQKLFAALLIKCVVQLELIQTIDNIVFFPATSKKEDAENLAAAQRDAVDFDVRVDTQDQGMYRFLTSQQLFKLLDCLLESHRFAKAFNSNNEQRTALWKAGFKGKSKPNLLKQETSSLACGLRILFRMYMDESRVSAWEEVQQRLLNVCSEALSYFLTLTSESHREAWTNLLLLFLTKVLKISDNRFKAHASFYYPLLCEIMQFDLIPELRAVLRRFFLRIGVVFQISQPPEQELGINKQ
inactive: [1] -0.022 | volasertib -0.248 | [2] 0.01 | epoxomicin 0.033 | [3] -0.007 | [4] 0.011 | [5] -0.005 | rosiglitazone 0.045 | [6] -0.037 | [7] -0.046 | saracatinib 0.037 | sotrastaurin 0.039 | alvocidib -0.055 | Tubastatin A 0.013 | [8] 0.094 | defactinib 0.007 | rucaparib 0.011 | [9] 0.059 | encorafenib 0.048 | [10] -0.038

APLP2 (UniProt Q06481)
inactive: [1] 0.076 | volasertib -0.04 | [2] -0.092 | epoxomicin 0.017 | [3] 0.089 | [4] 0.006 | [5] -0.106 | rosiglitazone -0.026 | [6] -0.004 | [7] 0.179 | saracatinib 0.072 | sotrastaurin 0.094 | alvocidib 0.011 | Tubastatin A 0.014 | [8] 0.009 | defactinib -0.055 | rucaparib -0.082 | [9] -0.051 | encorafenib 0.02 | [10] 0.051

B4GALT1 (UniProt P15291)
inactive: [2] 0.033 | epoxomicin 0.051 | [3] 0.041 | [4] -0.048 | [5] -0.03 | rosiglitazone 0.072 | [6] -0.081 | saracatinib -0.017 | sotrastaurin -0.07 | alvocidib -0.117 | Tubastatin A 0.063 | [8] 0.023 | defactinib 0.066 | rucaparib 0.013 | [9] -0.041 | encorafenib 0.032 | [10] -0.084
active: [1] -0.324 | volasertib -0.571 | [7] -0.28

AIP (UniProt O00170)
inactive: [1] -0.115 | [2] 0.054 | epoxomicin 0.172 | [3] -0.006 | [4] -0.051 | [5] 0.057 | rosiglitazone 0.053 | [6] -0.085 | [7] -0.047 | saracatinib 0.009 | sotrastaurin -0.038 | alvocidib -0.079 | Tubastatin A 0.034 | [8] 0.028 | defactinib -0.068 | rucaparib -0.015 | [9] -0.046 | encorafenib 0.065 | [10] -0.025
active: volasertib -0.372

ATL2 (UniProt Q8NHH9)
inactive: [1] 0.031 | volasertib 0.037 | [2] 0.066 | epoxomicin 0.092 | [3] -0.051 | [4] -0.127 | [5] 0.028 | rosiglitazone 0.017 | [6] -0.078 | [7] -0.032 | saracatinib -0.032 | sotrastaurin 0.05 | alvocidib -0.05 | Tubastatin A 0.047 | [8] 0.005 | defactinib 0.008 | rucaparib 0.019 | [9] 0.035 | encorafenib 0.005 | [10] 0.008

ATP5IF1 (UniProt Q9UII2)
active: [10] -0.244
inactive: [1] -0.149 | volasertib 0.141 | [2] -0.078 | epoxomicin -0.041 | [3] 0.021 | [4] 0.013 | [5] -0.13 | rosiglitazone -0.02 | [6] -0.04 | [7] 0.037 | saracatinib -0.111 | sotrastaurin 0.111 | alvocidib 0.013 | Tubastatin A -0.039 | [8] -0.014 | defactinib 0.046 | rucaparib -0.011 | [9] 0.011 | encorafenib -0.063

ATP6V0A2 (UniProt Q9Y487)
inactive: [1] -0.039 | volasertib -0.039 | [2] 0.067 | epoxomicin 0.043 | [3] 0.007 | [4] 0.028 | [5] -0.034 | rosiglitazone -0.037 | [6] 0.006 | [7] -0.169 | saracatinib -0.009 | sotrastaurin -0.07 | alvocidib 0.036 | Tubastatin A 0.061 | [8] -0.003 | defactinib 0.019 | rucaparib -0.003 | [9] -0.021 | encorafenib 0.043 | [10] -0.039

ARAF (UniProt P10398)
UniProt P10398, sequence (P10398 whole entry, looked up): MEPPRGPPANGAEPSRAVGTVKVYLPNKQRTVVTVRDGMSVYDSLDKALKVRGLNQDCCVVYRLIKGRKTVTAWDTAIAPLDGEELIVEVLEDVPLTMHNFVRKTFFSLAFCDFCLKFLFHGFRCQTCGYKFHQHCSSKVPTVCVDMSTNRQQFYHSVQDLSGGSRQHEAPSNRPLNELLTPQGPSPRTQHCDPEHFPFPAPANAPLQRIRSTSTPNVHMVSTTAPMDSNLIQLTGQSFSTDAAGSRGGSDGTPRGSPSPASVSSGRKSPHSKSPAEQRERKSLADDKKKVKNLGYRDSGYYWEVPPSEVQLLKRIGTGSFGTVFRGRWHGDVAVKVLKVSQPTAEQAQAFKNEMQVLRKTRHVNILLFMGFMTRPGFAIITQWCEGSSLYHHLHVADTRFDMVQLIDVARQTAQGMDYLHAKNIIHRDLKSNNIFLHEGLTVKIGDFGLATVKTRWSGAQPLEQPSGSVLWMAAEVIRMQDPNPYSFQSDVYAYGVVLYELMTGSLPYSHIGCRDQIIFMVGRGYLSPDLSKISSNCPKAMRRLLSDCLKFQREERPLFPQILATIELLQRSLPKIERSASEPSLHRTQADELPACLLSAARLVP
inactive: [1] 0.053 | volasertib 0.311 | [2] 0.129 | epoxomicin 0.013 | [3] -0.041 | [4] -0.002 | [5] 0.054 | rosiglitazone 0.047 | [6] -0.025 | [7] -0.132 | saracatinib 0.037 | sotrastaurin -0.022 | alvocidib 0.013 | Tubastatin A -0.004 | [8] -0.084 | defactinib -0.023 | rucaparib 0.01 | [9] 0.023 | encorafenib 0.177 | [10] -0.067

AGRN (UniProt O00468)
UniProt O00468, sequence (O00468 whole entry, looked up): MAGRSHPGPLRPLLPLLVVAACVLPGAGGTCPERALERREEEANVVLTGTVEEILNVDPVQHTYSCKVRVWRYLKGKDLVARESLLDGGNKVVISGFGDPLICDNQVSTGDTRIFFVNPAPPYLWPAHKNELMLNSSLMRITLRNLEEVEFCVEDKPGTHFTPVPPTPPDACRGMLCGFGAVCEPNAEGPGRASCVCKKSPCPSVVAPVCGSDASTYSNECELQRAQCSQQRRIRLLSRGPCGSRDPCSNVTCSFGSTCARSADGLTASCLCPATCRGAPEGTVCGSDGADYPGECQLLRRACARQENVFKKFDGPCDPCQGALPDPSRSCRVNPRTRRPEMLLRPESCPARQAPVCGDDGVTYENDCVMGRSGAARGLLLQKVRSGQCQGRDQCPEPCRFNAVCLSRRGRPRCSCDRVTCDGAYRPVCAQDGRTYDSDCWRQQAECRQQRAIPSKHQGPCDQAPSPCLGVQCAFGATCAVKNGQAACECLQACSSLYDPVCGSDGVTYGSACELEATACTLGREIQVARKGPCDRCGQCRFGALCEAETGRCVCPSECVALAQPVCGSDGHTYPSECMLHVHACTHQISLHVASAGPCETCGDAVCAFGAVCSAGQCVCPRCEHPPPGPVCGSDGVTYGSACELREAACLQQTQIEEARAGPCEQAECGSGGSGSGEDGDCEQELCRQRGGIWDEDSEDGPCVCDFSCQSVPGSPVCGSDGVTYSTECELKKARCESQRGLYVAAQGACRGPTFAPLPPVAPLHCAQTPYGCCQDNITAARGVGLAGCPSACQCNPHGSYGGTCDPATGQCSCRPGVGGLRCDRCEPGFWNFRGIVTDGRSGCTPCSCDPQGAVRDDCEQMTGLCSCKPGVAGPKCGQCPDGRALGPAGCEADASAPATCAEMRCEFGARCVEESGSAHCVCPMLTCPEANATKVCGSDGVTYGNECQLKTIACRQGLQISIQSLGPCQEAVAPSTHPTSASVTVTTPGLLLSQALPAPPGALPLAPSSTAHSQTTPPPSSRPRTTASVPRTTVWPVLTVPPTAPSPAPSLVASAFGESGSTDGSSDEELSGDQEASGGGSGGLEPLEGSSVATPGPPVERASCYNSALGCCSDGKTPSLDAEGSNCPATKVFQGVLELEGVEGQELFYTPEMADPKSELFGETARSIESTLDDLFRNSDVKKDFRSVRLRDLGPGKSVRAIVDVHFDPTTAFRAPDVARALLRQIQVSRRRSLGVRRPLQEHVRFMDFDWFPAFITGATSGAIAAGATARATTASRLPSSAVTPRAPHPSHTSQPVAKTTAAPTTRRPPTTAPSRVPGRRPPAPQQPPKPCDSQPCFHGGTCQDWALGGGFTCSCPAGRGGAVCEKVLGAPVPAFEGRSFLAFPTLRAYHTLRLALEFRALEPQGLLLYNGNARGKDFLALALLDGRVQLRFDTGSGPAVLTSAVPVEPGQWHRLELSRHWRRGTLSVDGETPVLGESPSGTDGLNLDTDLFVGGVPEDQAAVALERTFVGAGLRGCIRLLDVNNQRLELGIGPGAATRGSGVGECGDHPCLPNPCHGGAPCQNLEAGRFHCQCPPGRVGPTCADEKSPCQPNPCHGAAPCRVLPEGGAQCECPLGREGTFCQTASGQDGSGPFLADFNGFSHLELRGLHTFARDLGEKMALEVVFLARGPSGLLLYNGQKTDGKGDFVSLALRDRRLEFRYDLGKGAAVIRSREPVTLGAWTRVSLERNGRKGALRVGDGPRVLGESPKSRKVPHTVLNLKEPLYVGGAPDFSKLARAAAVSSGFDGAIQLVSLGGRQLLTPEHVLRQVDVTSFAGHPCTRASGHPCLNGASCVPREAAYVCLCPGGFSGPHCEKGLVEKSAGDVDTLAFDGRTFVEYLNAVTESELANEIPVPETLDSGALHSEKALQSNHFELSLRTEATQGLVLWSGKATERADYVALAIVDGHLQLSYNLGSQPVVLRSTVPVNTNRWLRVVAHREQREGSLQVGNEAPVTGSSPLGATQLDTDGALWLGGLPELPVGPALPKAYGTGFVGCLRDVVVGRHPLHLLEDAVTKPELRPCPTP
inactive: [1] 0.042 | volasertib -0.001 | [2] 0.005 | epoxomicin 0.065 | [3] -0.018 | [4] 0.053 | [5] 0.016 | rosiglitazone -0.012 | [6] 0.062 | [7] -0.02 | saracatinib 0.062 | sotrastaurin 0.065 | alvocidib -0.009 | Tubastatin A -0.01 | [8] 0 | defactinib -0.119 | rucaparib 0.032 | [9] -0.164 | encorafenib 0.034 | [10] 0.014
